D2 antagonist: D2 dopamine receptor (human) antagonism. P14416. HEK293 TREx D2 cells, calcium flux, dopamine EC80. inhibition, % at 10 µM. actives 2% (n = 340,000); in the data active = inhibition above about 30%; inactive = below that, where a call was filed; also: 0% is about no effect
Target sequence (P14416 whole entry, looked up): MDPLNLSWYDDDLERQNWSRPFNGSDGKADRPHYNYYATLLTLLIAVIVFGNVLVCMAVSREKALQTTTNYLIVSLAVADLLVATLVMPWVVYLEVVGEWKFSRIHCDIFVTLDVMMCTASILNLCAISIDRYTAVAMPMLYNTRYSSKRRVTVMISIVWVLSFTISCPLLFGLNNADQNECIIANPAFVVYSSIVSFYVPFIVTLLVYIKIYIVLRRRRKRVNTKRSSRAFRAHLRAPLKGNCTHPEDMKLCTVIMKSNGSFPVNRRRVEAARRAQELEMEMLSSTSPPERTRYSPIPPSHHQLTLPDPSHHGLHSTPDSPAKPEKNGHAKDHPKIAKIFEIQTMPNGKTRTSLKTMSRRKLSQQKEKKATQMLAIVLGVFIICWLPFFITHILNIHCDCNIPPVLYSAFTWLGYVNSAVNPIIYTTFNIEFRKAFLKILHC
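Dopamine at EC80 is the agonist stimulus; test compounds precede it by 180 s. Calcium flux read kinetically in a force-coupled, inducible HEK293 T-REx D2 cell line.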
D2 PAM-1: D2 dopamine receptor (human) potentiation; AID 485347; potentiation, % at 10 µM; HEK293 T-REx D2, calcium flux, EC20 dopamine potentiation; P14416; actives 0.34% (n = 340,000);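 active = potentiation over 3 SD above the plate norm, cut at about 30% in these data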; also: 0% is about no effect
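Tetracycline-induced Hek293 Trex D2 cells, force-coupled to calcium, loaded with no-wash calcium dye. Compound added with 180 s kinetic read for agonism, then EC20 dopamine and a further 180 s read for potentiation.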
D2 PAM-2: positive allosteric modulators of human D2 dopamine receptor | P14416 | DiscoveRx D2 beta-arrestin cells, luminescence, 90 min; 100% = 57 uM dopamine signal | potentiation, % (test concentration not listed) | actives 0.23% (n = 360,000) | AID 624464; in the data active = potentiation above about 50%
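PathHunter beta-arrestin assay in DiscoveRx D2 cells. Compounds were added with an EC20 of dopamine (50 nM final) for 90 min at 37 deg C. Luminescence was read 1 h after detection reagent, with 57 uM dopamine as the EC100 control.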
D2 ag-1: agonists of human D2 dopamine receptor. HEK293 T-REx D2 cells, calcium flux agonist mode. P14416. actives 0.53% (n = 340,000). activation, % at 2 µM. AID 485358;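 active = activation over 3 SD above normal in the single-dose calcium agonist read, cut at about 30% in these data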; also: 0% is about no effect
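Agonism scored from kinetic calcium signal (1 read/sec, 180 s) following compound pin transfer, after a 10 s baseline. Cells: HEK293 Trex line expressing inducible D2 receptor coupled to calcium, dye-loaded after overnight culture at 30 C.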
D2 ag-2: activates the human D2 dopamine receptor. P14416. DiscoveRx PathHunter D2 beta-arrestin, luminescence, 90 min; 100% = 57 uM dopamine signal. activation, % (test concentration not listed). actives 0.084% (n = 360,000). AID 624465; in the data active = activation above about 40%
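DiscoveRx PathHunter D2 beta-arrestin cells (2,100/well) attached overnight, then compound-stimulated 90 min at 37 C in HBSS/10 mM HEPES/0.1% Tween-20 buffer; beta-galactosidase complementation read by luminescence after 1 h at ambient temperature. Dopamine 57 uM final (EC100) as control.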
An asterisk follows results filed as active; ? = inconclusive; nt = no result shown. Sampled rows, rich in hits. Any-hit rate of the full collection: about 2.4%.

SMILES	D2 antagonist	D2 PAM-1	D2 PAM-2	D2 ag-1	D2 ag-2
Cc1ccc(NC(=O)c2ccc([N+](=O)[O-])o2)c(C)c1	33*	-5	5	0	?
COc1ccccc1NC(=O)C(C)OC(=O)C1CC(=O)N(c2ccc3c(c2)OCCO3)C1 (stereo unspecified)	15	-5	63*	-1	-3
COc1ccccc1NS(=O)(=O)c1cccc(C(=O)NCC(c2ccco2)N2CCCC2)c1 (stereo unspecified)	63*	-27	-23	1	1
COC(=O)C(Cc1ccccc1)NS(=O)(=O)c1ccccc1Br (stereo unspecified)	-27	-5	-3	2	0
Cc1ccccc1-n1c(-c2ccncc2)n[nH]c1=S	17	8	-2	2	-2
Cc1ccc(CNC(=O)C2CCCN(S(=O)(=O)c3cn(C)cn3)C2)cc1 (stereo unspecified)	nt	-1	nt	2	nt
COc1ccc(CCNC(=O)CCn2cccc2)cc1OC	1	-9	-7	0	1
COc1ccc2[nH]c3c(c2c1)CCn1c-3nc2sc(C(=O)Nc3ccccc3)c(C)c2c1=O	39*	9	nt	0	nt
CCOC(=O)N1CCC(N2CCCC(C(=O)c3cccc(OC(C)C)c3)C2)CC1 (stereo unspecified)	18	12	-5	-2	-1
COc1ccc(CC(=O)OC(C)C(=O)c2ccc(C)cc2)cc1 (stereo unspecified)	1	2	-2	2	-6
O=[N+]([O-])c1ccc(Sc2ccncn2)c([N+](=O)[O-])c1	nt	nt	-16	nt	?
Cc1cc(C)nc(Sc2ccc([N+](=O)[O-])cc2[N+](=O)[O-])n1	-7	10	70*	0	9
COc1cc(OC)cc(C(=O)NCC2CCCN(Cc3cccc(C(C)=O)c3)C2)c1 (stereo unspecified)	-8	-9	-3	0	-6
CCSc1nc2ccccc2n1CCC(=O)O	45*	-7	4	-2	-2
COc1cc(Cl)c(NC(=O)c2cc3ccccn3n2)c(OC)c1	nt	0	nt	nt	nt
c1ccc(-c2ccccc2OCCCN2CCOCC2)cc1	10	13	-15	0	-1
C=CCN1C(=O)CN=C1Nc1cccc(C)c1	nt	nt	1	nt	-4
Cc1ccccc1-c1nnc(CN2CCN(c3ccccn3)CC2)o1	nt	-19	nt	nt	nt
COc1ccc(Oc2coc3cc(OC(=O)c4cccs4)ccc3c2=O)cc1	-19	37*	-4	0	0
CCOCCc1nn2c(=O)cc(COC(=O)c3ccccc3OC)nc2s1	nt	-10	nt	2	nt
O=C(Nc1ccccc1N1CCOCC1)c1cccc(NS(=O)(=O)c2ccc(F)c(F)c2)c1	48*	-18	3	-1	12
CCC(C)NC(=O)c1ccc(NC(=O)C2=C(C)OCCS2)cc1 (stereo unspecified)	44*	-6	-5	0	-4
COc1ccccc1N1CCN(C(CNC(=O)C(=O)NCCc2ccccc2)c2cccnc2)CC1 (stereo unspecified)	nt	5	nt	-1	nt
CCOC(=O)c1ccccc1NC(=O)CSc1nccn1C	-1	53*	-21	1	-2
CCOC(=O)N1CCN(S(=O)(=O)CCNC(=O)c2ccc(F)cc2)CC1	-8	6	-1	nt	-5
SMILES	D2 antagonist	D2 PAM-1	D2 PAM-2	D2 ag-1	D2 ag-2
O=C(O)c1ccccc1SCc1nc2ccccn2c1Br	51*	0	-10	0	-6
C/C(Cn1cnc([N+](=O)[O-])n1)=N\NC(=O)c1ccccc1O	0	3	-9	0	7
CC(C)Oc1ccc(S(=O)(=O)N2CCCCC2)cc1NC(=O)CN1CCCC1c1cccs1 (stereo unspecified)	33*	-4	-1	0	0
Cc1cc(=O)oc2cc(OCC(=O)NC3CCCC3)ccc12	-24	31*	-2	0	1
O=C(CSc1nc2cc3ccccc3cc2[nH]1)Nc1cccc(C(F)(F)F)c1	nt	-18	nt	0	nt
C=CCN(c1ccccc1)S(=O)(=O)c1ccc2c(c1)NC(=O)C(C)C(=O)N2 (stereo unspecified)	16	-5	1	0	-1
CCN(CCCNC(=O)CSc1cc(=O)n(CC)c2ccccc12)c1ccccc1	nt	-1	nt	1	nt
Cc1c(C(=O)N2CCC(C)CC2)c(S(=O)(=O)N2CCN(c3ccc(Cl)cc3)CC2)c(C)n1C	nt	1	nt	1	nt
N/C(Cc1ccc([N+](=O)[O-])cc1)=N\OC(=O)c1ccco1	nt	nt	21	nt	53*
COc1ccc(-c2ccc(SCc3cccnc3)nn2)cc1OC	nt	nt	54*	nt	1
Cc1ccc(CNC(=O)Cn2cnc3cc([N+](=O)[O-])ccc3c2=O)cc1	-1	-22	54*	1	1
COc1ccc(CNC(=O)C2CCN(S(=O)(=O)c3c(C)noc3/C=C/c3cccs3)CC2)cc1	nt	10	nt	1	nt
CCOC(=O)c1noc2ncnc(Nc3cc(Cl)c(OC)cc3OC)c12	nt	-10	nt	0	nt
Fc1ccc(NC(=S)NC2CC3CCCC(C2)N3Cc2cccs2)cc1 (stereo unspecified)	15	-13	-23	0	-4
CN(C)c1ccc(NC(=O)c2cccc(N3C(=O)C4C5C=CC(C5)C4C3=O)c2)cc1 (stereo unspecified)	36*	18	4	1	1
OCc1cn(-c2ccccc2)nc1-c1cc2ccccc2o1	45*	4	-6	-1	-3
COC(=O)CN1C(c2ccc(OC)cc2)=Nc2ccc(Cl)cc2C1c1ccccc1 (stereo unspecified)	91*	-24	9	1	3
O=[N+]([O-])c1ccccc1OCCNCc1ccccc1	78*	-31	-76	23	1
O=C(Nc1cccc(S(=O)(=O)N2CCOCC2)c1)C(c1ccccc1)N1CCCCC1 (stereo unspecified)	nt	nt	-6	nt	-2
CC(=O)N1CCc2c(sc3c2c(=O)n(-c2ccccc2C)c(=O)n3CC(=O)Nc2ccccc2)C1	nt	-14	nt	0	nt
COc1ccc(OC)c(CN2CCCC(C(=O)c3ccccc3SC)C2)c1 (stereo unspecified)	51*	-18	-20	0	-4
Cc1ccc(S(=O)(=O)Nc2cccc(C(=O)NCC(c3ccccc3)N(C)C)c2)cc1F (stereo unspecified)	79*	-28	-4	0	-3
CCc1nnc2c(N3CCN(c4cccc(C(F)(F)F)c4)CC3)nc3ccccc3n12	nt	-7	nt	0	nt
CC1(C)CC(n2c(NCCO)nc3c(c2=O)C2(CCCC2)Cc2ccccc2-3)CCO1 (stereo unspecified)	-13	34*	-2	1	-1
